One experiment deals with Albumin (Bos taurus) (UniProt P02769). Kind of experiment: bovine serum albumin binders on microarray, profiling panel, artefact control for SMM control protein annotation, biochemical, small-molecule microarray, Alexa647 label, 635/667 nm fluorescence (AID 1118).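 Further: score merges 667 nm emission intensity and signal-to-noise per printed compound spot.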 The settings on record: BSA-A647 binding, fluorescence 635 nm, higher = more signal.
Experiment [1] in a line: small-molecule microarray binders of probe aXIP, primary screen, biochemical, NeuroSMM set, 635/667 nm fluorescence (AID 1119).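 Further: probe is the protein aXip251-270 applied at 1 µg/mL to compound-printed slides; binding of probe to printed compounds measured as 667 nm fluorescence plus signal to noise.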 The settings on record: higher = more signal, called active from +8 up or from −8 down.
Experiment [2] can be described thus: small-molecule binders of probe aNOTCH3, primary screen, biochemical, small-molecule microarray, 635/667 nm fluorescence (AID 1120).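 Further: probe is a biotin-tagged antibody raised against NOTCH3 rather than NOTCH3 protein; score merges spot fluorescence near 667 nm with spot signal to noise.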 The settings on record: higher = more signal.
Experiment [3] can be described thus: small-molecule binders of probe aNOTCH2, primary screen, biochemical, small-molecule microarray, 635/667 nm fluorescence (AID 1121).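 Further: score merges feature fluorescence read at 667 nm with its signal to noise.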 The settings on record: higher = more signal.
For experiment [4], the target named is Carbonic anhydrase 2 (Homo sapiens) (UniProt P00918). Kind of experiment: CAII small-molecule binders, profiling panel, biochemical, small-molecule microarray, Alexa647-labelled CAII (AID 1122). The settings on record: CAII-A647 binding fluorescence, higher = more signal.
Experiment [5] can be described thus: COS7 lysate on small-molecule microarray, probe aHis, 635 nm (AID 1123).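 Further: z-score combines 667nm fluorescence intensity with signal-to-noise per printed compound spot.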 The settings on record: COS7 cell lysate, fluorescence, higher = more signal.
Experiment [6] can be described thus: compound binding in COS7 lysate, probe aLAP1, primary screen, cell lysate, small-molecule microarray (AID 1124).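 Further: lysate comes from COS7 cells expressing LAP1 and is applied at 0.3 µg/mL; score merges spot fluorescence near 667 nm with signal-to-noise over triplicate slides.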 The settings on record: probe aLAP1, fluorescence, higher = more signal.
In the next experiment the test system is Sam68 (KHDRBS1). In words: Sam68 small-molecule binders, primary screen, biochemical, small-molecule microarray, 635 nm fluorescence (AID 1125).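 Further: score merges 667 nm channel intensity with signal to noise over triplicate slides.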 The settings on record: small-molecule microarray binding, higher = more signal.
In experiment [7] the test system is Chordin-like protein 2 (CHRDL2). In words: CHRDL2 small-molecule binders, primary screen, biochemical, small-molecule microarray, 635 nm fluorescence (AID 1126).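 Further: printed compound slides probed with Chrdl2 protein at 4 µg/mL for 1 h at 4 C; score merges 667 nm emission intensity with signal to noise over three replicate slides.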 The settings on record: small-molecule microarray binding, fluorescence 635 nm; higher = more signal.
Experiment [8] deals with Concanavalin-A (Canavalia ensiformis) (UniProt P02866). In words: ConA small-molecule binders, primary screen, artefact control for SMM control protein annotation, biochemical, small-molecule microarray, Alexa647 label, 635 nm (AID 1127).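 Further: z combines 667 nm emission intensity with signal-to-noise across three replicate slides.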 The settings on record: ConA-A647 binding fluorescence, higher = more signal.
Sequence of Concanavalin-A (Canavalia ensiformis) (P02866 whole entry, looked up): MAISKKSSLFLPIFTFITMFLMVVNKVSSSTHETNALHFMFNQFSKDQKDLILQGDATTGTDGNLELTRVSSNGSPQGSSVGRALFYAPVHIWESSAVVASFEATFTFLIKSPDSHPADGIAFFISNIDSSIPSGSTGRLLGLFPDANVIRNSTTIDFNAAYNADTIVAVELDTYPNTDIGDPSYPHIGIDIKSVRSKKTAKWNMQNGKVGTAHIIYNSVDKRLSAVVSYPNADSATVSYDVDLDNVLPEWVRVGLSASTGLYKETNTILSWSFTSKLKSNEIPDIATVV
A short description of experiment [9]: anti-His antibody binders, primary screen, artefact control for SMM control protein annotation, biochemical, small-molecule microarray, 635 nm fluorescence (AID 1128).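 Further: score merges feature fluorescence with signal-to-noise for each printed compound spot.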 The settings on record: anti-His Alexa647 antibody binding, higher = more signal.
For experiment [10], the system named is Human papillomavirus type 1a E7 protein (residues 1-88). Kind of experiment: HPV1a E7 small-molecule binders, primary screen, biochemical, small-molecule microarray, residues 1-88, 635 nm (AID 1129). The settings on record: small-molecule microarray binding, fluorescence 635 nm; higher = more signal.
In experiment [11] the target is Focal adhesion kinase 1 (Homo sapiens) (UniProt Q05397). Kind of experiment: small-molecule microarray binders of FAK, primary screen, biochemical, 635/667 nm fluorescence, BSA, DTT (AID 1130).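 Further: composite of spot emission at 667 nm and signal to noise over triplicate slides.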 The settings on record: PTK2 binding, 635 nm fluorescence, higher = more signal.
Sequence of Focal adhesion kinase 1 (Homo sapiens) (Q05397 whole entry, looked up): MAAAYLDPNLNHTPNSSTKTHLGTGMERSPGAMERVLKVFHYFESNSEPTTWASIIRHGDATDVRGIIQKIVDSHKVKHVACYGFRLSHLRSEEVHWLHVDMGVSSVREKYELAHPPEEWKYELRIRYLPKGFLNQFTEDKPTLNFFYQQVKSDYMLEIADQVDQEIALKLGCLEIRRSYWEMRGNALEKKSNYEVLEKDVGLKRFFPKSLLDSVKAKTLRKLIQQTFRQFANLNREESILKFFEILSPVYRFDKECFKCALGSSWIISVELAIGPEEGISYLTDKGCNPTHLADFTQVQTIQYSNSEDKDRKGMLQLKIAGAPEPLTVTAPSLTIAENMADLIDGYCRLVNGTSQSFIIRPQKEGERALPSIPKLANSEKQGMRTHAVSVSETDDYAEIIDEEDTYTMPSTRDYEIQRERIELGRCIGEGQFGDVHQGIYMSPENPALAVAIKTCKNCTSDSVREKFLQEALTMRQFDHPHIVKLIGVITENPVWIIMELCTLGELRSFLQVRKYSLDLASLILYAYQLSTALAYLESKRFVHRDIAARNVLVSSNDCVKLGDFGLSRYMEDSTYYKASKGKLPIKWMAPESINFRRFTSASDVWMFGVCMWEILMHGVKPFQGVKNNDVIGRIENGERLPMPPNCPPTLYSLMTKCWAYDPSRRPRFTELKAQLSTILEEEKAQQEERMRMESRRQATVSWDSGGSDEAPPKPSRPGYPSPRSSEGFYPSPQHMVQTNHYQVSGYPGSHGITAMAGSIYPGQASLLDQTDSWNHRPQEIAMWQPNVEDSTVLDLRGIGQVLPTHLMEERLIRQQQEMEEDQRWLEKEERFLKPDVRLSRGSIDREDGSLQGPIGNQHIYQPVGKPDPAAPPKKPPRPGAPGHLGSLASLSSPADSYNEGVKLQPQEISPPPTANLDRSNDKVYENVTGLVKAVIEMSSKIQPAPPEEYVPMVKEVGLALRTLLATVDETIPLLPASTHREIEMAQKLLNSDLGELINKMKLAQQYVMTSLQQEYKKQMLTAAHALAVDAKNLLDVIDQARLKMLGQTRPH
Experiment [12] concerns Fibrinogen (Alexa647-labelled). In words: fibrinogen binders on compound microarrays, profiling panel, artefact control for SMM control-protein annotation, biochemical, small-molecule microarray, 635/667 nm fluorescence (AID 1131).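 Further: z-score merges 667 nm fluorescence with per-spot signal-to-noise over triplicate slides.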 The settings on record: fibrinogen-A647 binding fluorescence, higher = more signal.
Experiment [13] addresses Follistatin (Homo sapiens) (UniProt P19883). In words: follistatin binders on small-molecule microarrays, primary screen, biochemical, small-molecule microarray, 635/667 nm fluorescence (AID 1132). The settings on record: FST binding, 635 nm fluorescence, higher = more signal.
Experiment [14] has as its target Fibroblast growth factor 2 (Homo sapiens) (UniProt P09038). Kind of experiment: FGF2 binders on small-molecule microarrays, primary screen, biochemical, small-molecule microarray, 635/667 nm fluorescence (AID 1133). The settings on record: small-molecule microarray binding, FGF2, fluorescence 635/667; higher = more signal.
Experiment [15] in a line: mitochondrial membrane potential change in A549 cells, profiling panel, cell-based, JC-1 fluorescence, basal, 24 h, 100 nL (AID 1138).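 Further: A549 lung adenocarcinoma cells under basal conditions with no added stimulus; test concentration not given here.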 The settings on record: higher = more signal.
The next experiment relates to Lefty1. Kind of experiment: Lefty1 binders on small-molecule microarrays, primary screen, biochemical, small-molecule microarray, 635/667 nm fluorescence (AID 1139). The settings on record: small-molecule microarray binding, fluorescence 635/667; higher = more signal.
Experiment [16] concerns wheat germ agglutinin (Triticum aestivum), Alexa647-labelled. Kind of experiment: wheat germ agglutinin binders on compound microarrays, profiling panel, artefact control for SMM control-protein annotation, biochemical, small-molecule microarray, 635/667 nm fluorescence (AID 1140).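 Further: score merges 667 nm feature emission with signal to noise over triplicate slides.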 The settings on record: WGA-A647 binding, 635 nm fluorescence, higher = more signal.
In experiment [17] the target is Luciferin 4-monooxygenase (Photinus pyralis) (UniProt P08659). In words: firefly luciferase enzyme inhibitors, primary screen, biochemical, luminescence, purified enzyme, 2006 set (AID 1141).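 Further: cell-free assay with purified firefly luciferase at 100 ng per well in PBS; test concentration not given here.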 The settings on record: SteadyGlo luminescence, 30 min, higher = more signal, called active from +8 up or from −8 down.
Sequence of Luciferin 4-monooxygenase (Photinus pyralis) (P08659 whole entry, looked up): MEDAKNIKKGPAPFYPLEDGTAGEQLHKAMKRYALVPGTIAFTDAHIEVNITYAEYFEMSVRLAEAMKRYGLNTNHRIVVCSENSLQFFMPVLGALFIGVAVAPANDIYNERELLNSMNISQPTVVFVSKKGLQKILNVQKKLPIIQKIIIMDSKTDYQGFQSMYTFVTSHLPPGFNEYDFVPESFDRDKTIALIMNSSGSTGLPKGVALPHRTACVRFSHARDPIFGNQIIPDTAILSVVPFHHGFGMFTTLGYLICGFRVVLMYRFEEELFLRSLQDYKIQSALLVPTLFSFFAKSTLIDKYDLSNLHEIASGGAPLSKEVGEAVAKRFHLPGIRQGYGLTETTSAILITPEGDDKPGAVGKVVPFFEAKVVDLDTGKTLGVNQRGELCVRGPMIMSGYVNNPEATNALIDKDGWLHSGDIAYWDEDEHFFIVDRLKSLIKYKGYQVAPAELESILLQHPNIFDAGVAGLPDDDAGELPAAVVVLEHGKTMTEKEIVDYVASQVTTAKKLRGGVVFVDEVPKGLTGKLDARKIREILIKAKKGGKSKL

Calls of active or inactive are those of the source.

Sequence of Follistatin (Homo sapiens) (P19883 whole entry, looked up): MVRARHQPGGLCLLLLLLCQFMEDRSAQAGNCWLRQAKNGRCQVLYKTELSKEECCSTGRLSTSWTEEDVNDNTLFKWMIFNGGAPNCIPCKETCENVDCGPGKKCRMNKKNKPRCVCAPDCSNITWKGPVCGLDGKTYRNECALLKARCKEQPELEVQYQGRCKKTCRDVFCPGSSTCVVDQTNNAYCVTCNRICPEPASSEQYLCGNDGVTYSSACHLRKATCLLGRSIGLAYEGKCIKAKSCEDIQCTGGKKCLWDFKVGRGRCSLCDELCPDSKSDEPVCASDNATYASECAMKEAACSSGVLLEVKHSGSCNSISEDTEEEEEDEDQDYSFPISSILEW
Sequence of Fibroblast growth factor 2 (Homo sapiens) (P09038 whole entry, looked up): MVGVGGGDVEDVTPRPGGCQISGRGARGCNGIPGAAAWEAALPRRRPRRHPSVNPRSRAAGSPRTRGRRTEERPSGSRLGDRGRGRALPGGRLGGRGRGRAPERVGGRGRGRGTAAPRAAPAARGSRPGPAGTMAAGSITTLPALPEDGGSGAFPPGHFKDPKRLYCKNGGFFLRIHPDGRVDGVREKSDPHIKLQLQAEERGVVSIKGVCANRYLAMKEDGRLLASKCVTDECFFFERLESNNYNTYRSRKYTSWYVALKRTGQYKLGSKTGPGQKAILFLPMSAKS
Sequence of Albumin (Bos taurus) (P02769 whole entry, looked up): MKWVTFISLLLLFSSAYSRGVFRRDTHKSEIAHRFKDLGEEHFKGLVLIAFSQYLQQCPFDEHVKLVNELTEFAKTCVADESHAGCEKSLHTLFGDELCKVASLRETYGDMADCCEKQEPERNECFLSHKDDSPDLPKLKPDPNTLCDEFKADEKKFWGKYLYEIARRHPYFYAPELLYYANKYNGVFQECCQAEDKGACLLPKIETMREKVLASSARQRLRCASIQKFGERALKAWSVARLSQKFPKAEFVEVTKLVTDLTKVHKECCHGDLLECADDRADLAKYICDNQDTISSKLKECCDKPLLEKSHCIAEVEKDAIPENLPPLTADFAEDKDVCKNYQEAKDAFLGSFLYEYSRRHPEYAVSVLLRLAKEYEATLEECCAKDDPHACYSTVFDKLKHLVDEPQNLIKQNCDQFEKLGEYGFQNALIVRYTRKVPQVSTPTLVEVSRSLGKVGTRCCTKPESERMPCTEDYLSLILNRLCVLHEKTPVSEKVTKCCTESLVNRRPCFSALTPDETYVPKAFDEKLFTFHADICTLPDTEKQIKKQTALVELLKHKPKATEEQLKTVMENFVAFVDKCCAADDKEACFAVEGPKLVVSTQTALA

Turning to `COCCCNC(=O)[C@@]1(Sc2ccc(C)cc2)CC(=O)N(Cc2ccccc2Cl)[C@@H]1c1ccc(CO)cc1`, the composite z-score was 0.71 with Albumin (Bos taurus); 0.132 in experiment [2]; -0.14 in experiment [3]; 0.718 in experiment [4]; 1.35 in experiment [5]; 0.203 in experiment [6]. Further, the composite z-score is 1.1 with Sam68 (KHDRBS1); 0.649 in experiment [7]; 0.629 in [8]; 0.225 in experiment [9]; 1.12 in [10]; 0.215 in experiment [11]. Besides, the composite z-score in experiment [12] came to 0.833; in experiment [13], 1.35; in experiment [14], 1.24; with Lefty1, 1.13; in experiment [16] it was 0.966. The composite Z-score in [1] is -0.301 (inactive). In addition, the results for the z-score in experiment [15] and in [17] were -0.689 and 1.14 (inactive), respectively.

Take `Cc1ccc([C@H]2C(C(=O)O)=CCN2S(=O)(=O)c2ccc(C)cc2)cc1`: the composite z-score is 0.899 in the experiment with Albumin (Bos taurus); -0.0299 in [2]; -0.109 in experiment [3]; 0.825 in [4]; 1.21 in experiment [5]; 0.584 in [6]. The composite z-score with Sam68 (KHDRBS1) was 0.539; in [7], -0.518; in [8], 1.02; in experiment [9] it was 0.388; in experiment [10], 0.64; in experiment [11], 1.36. The composite z-score in experiment [12] was -0.169; in experiment [13], 0.585; in [14] it was -0.6; in the experiment with Lefty1, 0.0829; in experiment [16] it was 0.572. The composite Z-score in experiment [1] is -0.168 (inactive). Moreover, the figures for the z-score in experiment [15] and in experiment [17] were -0.575 and 0.838 (inactive), respectively.

For the compound `CCCCCCc1nc(-c2ccc(-c3ccc(Cl)c(Cl)c3)o2)c(C)c2c1[Si](C(C)C)(C(C)C)OC2`, the composite z-score in the experiment with Albumin (Bos taurus) is 0.13; in [2], -0.1; in experiment [3] it was -0.166; in experiment [4], 0.0293; in [5], 0.645; in experiment [6] it was -0.173. Also, the composite z-score in the experiment with Sam68 (KHDRBS1) is 0.1; in [7], -1.06; in [8] it was 0.999; in experiment [9], -0.0923; in experiment [10] it was -0.634; in experiment [11], -0.0899. For the same compound, the composite z-score was -0.086 in [12]; -0.0705 in [13]; -0.773 in [14]; 0.268 in the experiment with Lefty1; -0.328 in [16]. The composite Z-score in [1] is 0.0001 (inactive). Further, the z-score in experiment [15] was -0.838; in experiment [17], -2.67 (inactive).

In the case of `O=C1O[C@@H](c2ccccc2)[C@@H](c2ccccc2)N2[C@@H](c3ccccc3OCCO)[C@]3(C(=O)Nc4ccccc43)[C@@H](C(=O)O)[C@H]12`, the composite z-score with Albumin (Bos taurus) is 0.858; in experiment [2] it was -0.254; in experiment [3], -0.0657; in experiment [4], 0.441; in experiment [5] it was 1.78; in experiment [6], 0.369. Further, the composite z-score in the experiment with Sam68 (KHDRBS1) was 1.12; in [7] it was -0.165; in experiment [8] it was 1.13; in experiment [9], 0.969; in [10], 0.718; in [11], 0.66. Further, the composite z-score in [12] is 0.882; in experiment [13], -0.0086; in experiment [14], -0.166; in the experiment with Lefty1, -0.474; in [16] it was 0.56. In addition, the composite Z-score in experiment [1] is -0.0247 (inactive). For the same compound, the z-score was -0.184 in experiment [15] and -1.55 (inactive) in [17].

`CC(=O)NCCCC[C@@H]1NC(=O)[C@H]2C[C@@H](C(=O)O)[C@@H](c3ccc(O)cc3)N2C1=O`: the composite z-score with Albumin (Bos taurus) is -0.0314; in [2], 0.22; in experiment [3] it was -0.0798; in experiment [4], 0.411; in experiment [5], 1.14; in experiment [6], 0.177. The composite z-score with Sam68 (KHDRBS1) is 1.29; in experiment [7] it was 1.36; in experiment [8] it was 1.1; in [9], 2.26; in experiment [10], 1.21; in [11] it was 0.626. The composite z-score turned out to be 0.584 in [12]; 1.32 in experiment [13]; 1.67 in experiment [14]; 1.45 in the experiment with Lefty1; 0.478 in [16]. For the same compound, the composite Z-score in experiment [1] was 0.297 (inactive). Besides, the values for the z-score in experiment [15] and in experiment [17] were -0.738 and -3.39 (inactive), respectively.

As for `C=CC1c2cc(O)c(OC)cc2CCN1Cc1cccc(OC(F)(F)F)c1` (stereo not given), the composite z-score was 0.971 in the experiment with Albumin (Bos taurus); -0.0596 in experiment [2]; -0.16 in [3]; 0.893 in experiment [4]; 3.33 in experiment [5]; 0.754 in experiment [6]. In addition, the composite z-score in the experiment with Sam68 (KHDRBS1) worked out at 0.909; in experiment [7], 0.44; in experiment [8], 0.462; in [9] it was 1.33; in experiment [10] it was 0.167; in experiment [11], 0.408. For the same compound, the composite z-score was -0.36 in [12]; -0.0223 in [13]; -0.43 in experiment [14]; -0.145 in the experiment with Lefty1; 1.01 in [16]. Also, in experiment [1], the composite Z-score was 0.625 (inactive). Moreover, the figures for the z-score in [15] and in experiment [17] were -1.03 and 0.454 (inactive), respectively.

(Values after PubChem BioAssay.)
